# The supplement of paper PMC8728848
# This excerpt belongs to a sample that is enriched for the strongest signals.
# Experiments:
# Assay in all cases: glycan array binding signal (z-score within array); higher = stronger binding
# Settings in all cases: glycan notation: IUPAC condensed, linker removed; mutation: H59Q
# [1] = biological target: Fuc(a1-2)Gal(b1-3)[Fuc(a1-4)]GlcNAc(b1-2)Man(a1-3)[Fuc(a1-2)Gal(b1-3)[Fuc(a1-4)]GlcNAc(b1-2)Man(a1-3)]Man(b1-4)GlcNAc(b1-4)GlcNAc
# Method in brief: (§1)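 The binding signal is a Z-score computed within each array and averaged over linkers. Arrays of the same protein sequence at different concentrations or buffers were also averaged together. Data originate from 3228 arrays in the Consortium for Functional Glycomics database, kept only where the protein sequence was available.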
# [2] = biological target: Fuc(a1-2)Gal(b1-4)GlcNAc(b1-3)Gal(b1-4)GlcNAc(b1-3)Gal(b1-4)GlcNAc
# Method in brief: as §1
# [3] = biological target: Fuc(a1-2)Gal(b1-4)GlcNAc6S
# Method in brief: as §1
# [4] = biological target: Fuc(a1-2)Gal(b1-4)[Fuc(a1-3)]GlcNAc
# Method in brief: as §1
# [5] = biological target: Fuc(a1-2)Gal(b1-4)[Fuc(a1-3)]GlcNAc(b1-2)Man(a1-3)[Fuc(a1-2)Gal(b1-4)[Fuc(a1-3)]GlcNAc(b1-2)Man(a1-6)]Man(b1-4)GlcNAc(b1-4)[Fuc(a1-6)]GlcNAc
# Method in brief: as §1
# [6] = biological target: Fuc(a1-2)[Gal(a1-3)]Gal(b1-4)[Fuc(a1-3)]Glc
# Method in brief: as §1
# [7] = biological target: Fuc(a1-2)[GalNAc(a1-3)]Gal(b1-3)GlcNAc(b1-2)Man(a1-3)[Fuc(a1-2)[GalNAc(a1-3)]Gal(b1-3)GlcNAc(b1-2)Man(a1-6)]Man(b1-4)GlcNAc(b1-4)[Fuc(a1-6)]GlcNAc
# Method in brief: as §1
# [8] = biological target: Fuc(a1-2)[GalNAc(a1-3)]Gal(b1-3)GlcNAc(b1-3)GalNAc
# Method in brief: as §1
# [9] = biological target: Fuc(a1-2)[GalNAc(a1-3)]Gal(b1-4)GlcNAc(b1-6)GalNAc
# Method in brief: as §1
# [10] = biological target: Fuc(a1-3)[Gal(b1-4)]GlcNAc(b1-6)GalNAc
# Method in brief: as §1
# Gal(a1-3)Gal(b1-4)Glc = biological target: Gal(a1-3)Gal(b1-4)Glc
# Method in brief: as §1
# [11] = biological target: Gal(b1-3)GlcNAc(a1-3)Gal(b1-4)GlcNAc
# Method in brief: as §1
# [12] = biological target: Gal(b1-3)GlcNAc(b1-3)Gal(b1-4)GlcNAc
# Method in brief: as §1
# [13] = biological target: Gal(b1-3)GlcNAc(b1-3)Gal(b1-4)GlcNAc(b1-2)[Gal(b1-3)GlcNAc(b1-3)Gal(b1-4)GlcNAc(b1-6)]Man(a1-6)[Gal(b1-3)GlcNAc(b1-3)Gal(b1-4)GlcNAc(b1-2)Man(a1-3)]Man(b1-4)GlcNAc(b1-4)[Fuc(a1-6)]GlcNAc
# Method in brief: as §1
# [14] = biological target: Gal(b1-3)[Fuc(a1-4)]GlcNAc
# Method in brief: as §1
# [15] = biological target: Gal(b1-4)GlcNAc(b1-2)Man(a1-3)[GlcNAc(b1-4)][Gal(b1-4)GlcNAc(b1-2)Man(a1-6)]Man(b1-4)GlcNAc(b1-4)GlcNAc
# Method in brief: as §1
# [16] = biological target: Gal(b1-4)GlcNAc(b1-2)Man(a1-3)[Man(a1-6)]Man(b1-4)GlcNAc(b1-4)GlcNAc
# Method in brief: as §1
# [17] = biological target: Gal(b1-4)GlcNAc(b1-2)Man(a1-6)[Man(a1-3)]Man(b1-4)GlcNAc(b1-4)GlcNAc
# Method in brief: as §1
# [18] = biological target: Gal(b1-4)GlcNAc(b1-3)Gal(b1-4)GlcNAc(b1-2)Man(a1-3)[Gal(b1-4)GlcNAc(b1-3)Gal(b1-4)GlcNAc(b1-2)Man(a1-6)]Man(b1-4)GlcNAc(b1-4)[Fuc(a1-6)]GlcNAc
# Method in brief: as §1
# [19] = biological target: Gal(b1-4)GlcNAc(b1-3)[GlcNAc(b1-6)]Gal(b1-4)GlcNAc
# Method in brief: as §1
# Gal3S(b1-3)GalNAc = biological target: Gal3S(b1-3)GalNAc
# Method in brief: as §1
# Gal3S(b1-3)GlcNAc = biological target: Gal3S(b1-3)GlcNAc
# Method in brief: as §1
# Gal3S(b1-4)Glc = biological target: Gal3S(b1-4)Glc
# Method in brief: as §1
# Gal3S(b1-4)Glc6S = biological target: Gal3S(b1-4)Glc6S
# Method in brief: as §1
# Gal3S(b1-4)GlcNAc = biological target: Gal3S(b1-4)GlcNAc
# Method in brief: as §1
# [20] = biological target: Gal3S(b1-4)[Fuc(a1-3)]GlcNAc6S
# Method in brief: as §1
binder,measurement,setting,value
"rAAL-H59Q (Agrocybe aegerita), Q6WY08 (protein) MQGVNIYNISAGTSVDLAAPVTTGDIVTFFSSALNLNAGAGNPNNTTLNLFAENGAYLLQIAFRLQENVIIFNSRQPDGPWLVEQRVSDVANQFAGIDGKAMVTVFDHGDKYQVVINEKTVIQYTKQISGLTLSLSYNATEETSIFSTVVEAVTYTGLALEHHHHHH",glycan array binding signal (z-score),[1],-0.014
same,glycan array binding signal (z-score),[2],-0.113
same,glycan array binding signal (z-score),[3],-0.085
same,glycan array binding signal (z-score),[4],-0.09
same,glycan array binding signal (z-score),[5],0.171
same,glycan array binding signal (z-score),[6],-0.097
same,glycan array binding signal (z-score),[7],-0.106
same,glycan array binding signal (z-score),[8],-0.035
same,glycan array binding signal (z-score),[9],-0.124
same,glycan array binding signal (z-score),[10],-0.126
same,glycan array binding signal (z-score),Gal(a1-3)Gal(b1-4)Glc,-0.07
same,glycan array binding signal (z-score),[11],-0.119
same,glycan array binding signal (z-score),[12],-0.093
same,glycan array binding signal (z-score),[13],0.115
same,glycan array binding signal (z-score),[14],-0.116
same,glycan array binding signal (z-score),[15],-0.06
same,glycan array binding signal (z-score),[16],-0.059
same,glycan array binding signal (z-score),[17],0.003
same,glycan array binding signal (z-score),[18],-0.015
same,glycan array binding signal (z-score),[19],-0.115
same,glycan array binding signal (z-score),Gal3S(b1-3)GalNAc,7.76
same,glycan array binding signal (z-score),Gal3S(b1-3)GlcNAc,0.192
same,glycan array binding signal (z-score),Gal3S(b1-4)Glc,0.7
same,glycan array binding signal (z-score),Gal3S(b1-4)Glc6S,0.468
same,glycan array binding signal (z-score),Gal3S(b1-4)GlcNAc,0.615
same,glycan array binding signal (z-score),[20],0.694
